MITF inh: blocks human microphthalmia-associated transcription factor; O75030; inhibition, % at 2.6 µM; AlphaScreen MITF homodimerization, bead proximity signal; hit rate 0.91% among 650,000; AID 1259374; in the data active = inhibition above about 50%;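 note: 0% = vehicle wells with protein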
Target sequence (O75030 whole entry, looked up): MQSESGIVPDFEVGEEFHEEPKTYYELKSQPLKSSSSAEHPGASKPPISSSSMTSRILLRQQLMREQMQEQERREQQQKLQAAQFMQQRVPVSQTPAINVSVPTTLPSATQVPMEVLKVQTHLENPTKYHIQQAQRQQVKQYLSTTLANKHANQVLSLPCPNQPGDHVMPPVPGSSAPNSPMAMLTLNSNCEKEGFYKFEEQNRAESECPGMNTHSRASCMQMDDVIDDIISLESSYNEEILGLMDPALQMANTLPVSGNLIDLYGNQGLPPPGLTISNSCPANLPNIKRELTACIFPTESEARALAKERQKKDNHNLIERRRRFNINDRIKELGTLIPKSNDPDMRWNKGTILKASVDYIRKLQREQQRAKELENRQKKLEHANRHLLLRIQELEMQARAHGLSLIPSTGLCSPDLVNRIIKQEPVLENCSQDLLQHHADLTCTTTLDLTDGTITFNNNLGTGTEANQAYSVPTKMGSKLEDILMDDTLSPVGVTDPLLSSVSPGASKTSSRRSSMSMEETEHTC
GPR151 ag: activates the human receptor GPR151. Q8TDV0. PathHunter beta-arrestin GPR151 cells, luminescence. activation, % at 11.2 µM. hit rate 1% among 650,000; in the data active = activation above about 4.9%;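 note: 0% = median of compound wells and 100% = cells with positive control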
TEAD-YAP block: TEAD-YAP interaction inhibition; hit rate 1.4% among 640,000; AID 1259422; HEK-TIYL cells, TEAD-Gal4/YAP UAS-luciferase luminescence; inhibition, % at 9.12 µM; in the data active = inhibition above about 32%;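 note: 0% = median of test compound wells and 100% = reference inhibitor wells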
FBW7 activator: human FBW7 E3 ligase activation, primary screen. Q969H0. AlphaScreen FBW7–phospho-cyclin E peptide binding, activator screen. normalized activity (activation), % at 26.1 µM. hit rate 0.13% among 650,000; in the data active = normalized activity above about 1.9%;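 note: purified mutant Fbw7 with reduced substrate affinity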
GPR151 conf act: confirmation of human GPR151 activators; GPR151 PathHunter beta-arrestin cells, luminescence, 90 min; % of EA-reagent control over plate median; 6,700 tested, under 10 active; activation, % at 11.2 µM; AID 1508609; shares compounds with GPR151 ag;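 active = mean percent activation across replicates above the confirmation screen cutoff of 4.91%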
GPR119 counter: counter-screen for GPR151 activators: effect on human GPR119; GPR119 PathHunter beta-arrestin cells, luminescence, 90 min; 0 = compound-well median, 100 = enzyme-acceptor control; shares compounds with GPR151 ag; AID 1508611; hit rate 0.3% among 6,700; activation, % at 11.2 µM;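 active = mean percent activation in the counterscreen above 29.09%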;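 note: counterscreen on off-target GPR119 to flag nonselective hits from the GPR151 activator screen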
Active calls of the source: *; nt = no result given. In the library only some 3.4% were active in any assay of this set; here they are far more common.

SMILES	MITF inh	GPR151 ag	TEAD-YAP block	FBW7 activator	GPR151 conf act	GPR119 counter
COc1ccc(-c2cc(=O)oc3c(O)c(O)ccc23)cc1	-2.9	8.2*	13.6	-0.3	-0.6	0.8
COc1ccc(Cl)c2sc(N3CCN(C(=O)c4ccc(F)cc4)CC3)nc12	7.5	0.4	9.5	-0.1	nt	nt
CC1=C(c2ccc(C)cc2)S(=O)(=O)N=C1Nc1ccc(Br)cc1F	1.1	8.7*	-6.1	0.2	1.6	7.7
CC(C)CNC(=O)C1=CC(c2ccc(F)cc2)=NS(=O)(=O)N1C	2.4	7.5*	-8.5	0.0	-0.1	-7.9
Cc1nc2cnc(-c3ccc(O)cc3)cn2c1NC(=O)c1cccs1	2.7	0.3	-1.3	0.0	nt	nt
COCCN(Cc1cccc(Cl)c1)C(=O)c1nc2ccc(-c3cn[nH]c3)cc2s1	1.6	6.2*	-31.2	-0.2	-0.3	-6.7
c1ccc(COC2CCCN(Cc3nc(-c4ccc5c(c4)OCO5)no3)C2)nc1 (centres undefined)	4.5	16.1*	-14.1	-0.1	0.5	2.9
Cn1cc(S(=O)(=O)NCCC(c2ccccc2)c2ccccc2)c(=O)n(C)c1=O	10.6	4.9*	0.0	1.2	0.4	5.8
CCOC(=O)C1CCN(C(=O)/C=C/c2ccccc2)CC1	-1.5	-0.5	-44.0	-0.3	nt	nt
CC(c1ccccc1)C1CC(=O)N(Cc2ccccc2)C1=O (centres undefined)	-0.6	21.8*	3.9	0.0	-1.2	3.9
NC(=O)COc1ccc(NC(=O)c2cncc(Br)c2)cc1	-1.0	6.1*	-12.9	-0.3	-1.0	-14.7
CC(C)(C)Cc1nnc(NC(=O)c2ccccc2[N+](=O)[O-])s1	-4.3	13.3*	-0.3	0.0	0.3	-5.3
C=CCn1c(CCNC(=O)C(C)C)nc2ccccc21	4.9	7.0*	-0.8	0.0	-0.1	4.2
Cc1c(-n2c(SC/C=C\Cl)nc3ccccc3c2=O)c(=O)n(-c2ccccc2)n1C	-3.9	-1.3	-3.1	-0.1	nt	nt
CO/N=C(\CSc1ccccc1OC)c1sc2ncnn2c1C	-4.6	2.6	-14.9	0.3	nt	nt
Cc1cc2nc(OC(C)(C)C)c3ccccc3n2n1	3.7	-0.6	6.8	0.1	nt	nt
COc1ccc2cc(C3(C)NC(=O)N(CC(=O)Nc4cc(C)ccc4C)C3=O)ccc2c1 (centres undefined)	-3.8	1.8	5.0	0.1	nt	nt
Cc1nc(C)n(-c2ccc(Nc3nccc(-c4ccc5ccccc5c4)n3)cc2)n1	16.8	-0.4	26.8	1.0	nt	nt
O=C(Nc1nncs1)c1cccc(I)c1	-8.0	5.4*	2.7	-0.3	1.3	5.0
O=C(CCc1ccccc1)Nc1nnc(-c2ccc(F)cc2)o1	-5.6	5.7*	-5.6	-0.1	0.6	7.1
O=C(Cc1cccs1)N/N=C\c1ccc(O)c(O)c1	-6.8	5.3*	-14.4	-0.1	-0.3	1.0
CCOc1cccc2cc(-c3cn4cc(C)ccc4n3)c(=O)oc12	9.3	10.5*	-36.0	0.1	-1.2	-17.1
Cc1ccccc1Cn1cc(C=C2C(=O)N(C)C(=O)N(C)C2=O)c2ccccc21	16.7	-0.9	-0.3	0.0	nt	nt
CC(C)(C)c1ccc(OCCN2C(=O)C(=O)c3ccccc32)cc1	20.4	5.4*	10.7	0.1	0.3	10.1
O=C(/C=C/c1ccccc1)Nc1ncc([N+](=O)[O-])s1	-5.6	-4.8	27.5	-0.6	nt	nt
Cc1ncn(-c2ccc(Nc3nccc(-c4ccc(C#N)c(N5CCCC5)c4)n3)cc2)n1	20.5	-0.9	30.3	0.2	nt	nt
CC1(CCc2ccccc2)NC(=O)NC1=O (centres undefined)	18.7	8.6*	3.7	0.1	0.8	11.8
Cc1ccc(-c2c(N3CCCCC3)c(=O)c2=O)cc1	-3.5	6.8*	0.5	0.0	-0.1	-10.6
CCCC(N)c1ccc2c(c1)OCCO2 (centres undefined)	-2.0	0.0	7.1	0.2	nt	nt
O=[N+]([O-])c1ccccc1NC1OC(CO)C(O)C(O)C1O (centres undefined)	4.7	0.2	10.3	0.3	nt	nt

Screening data from PubChem BioAssay.
